Measured values reported in PubChem BioAssay AID1159580 (chemical genetic matrix, 2015).
The campaign covered roughly 5,500 compounds. About 2,000 (36%) were called active. Inconclusive results (about 18%) are left out. No stated cut-off is given here; in the data, active means normalized growth mostly below about 0.91 (no sharp cut-off); inconclusive means no clear call, values can overlap the other calls; inactive means mostly above about 0.92. This is one part of the list.

Test: chemical genetic growth profiling, strain panel (AID 1159580);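 further: tested at 20 µM; growth read once vehicle control cultures reached saturation at 30 °C; 1 = growth at the plate median or of vehicle wells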
Details: growth OD
[1] = S. cerevisiae deletion strains, locus YDL101C, strain DUN1, stronger effect = lower value
[2] = S. cerevisiae deletion strains, locus YHR030C, strain SLT2, stronger effect = lower value

Measured: normalized growth

O=C1/C(=C/c2ccc(Cl)cc2)COc2ccc(F)cc21
active: [2] 0.305 | S. cerevisiae deletion strains, locus YLR039C, strain RIC1, stronger effect = lower value 0.472 | S. cerevisiae deletion strains, locus YLR085C, strain ARP6, stronger effect = lower value 0.431 | S. cerevisiae deletion strains, locus YLR262C, strain YPT6, stronger effect = lower value 0.528 | S. cerevisiae deletion strains, locus YNL298W, strain CLA4 (second series), stronger effect = lower value 0.83 | S. cerevisiae deletion strains, locus YNR030W, strain Alg12, stronger effect = lower value 0.829 | S. cerevisiae deletion strains, locus YPL241C, strain CIN2, stronger effect = lower value 0.704 | S. cerevisiae deletion strains, locus YPR135W, strain CTF4, stronger effect = lower value 0.405
inactive: S. cerevisiae deletion strains, locus YAL013W, strain DEP1, stronger effect = lower value 0.956 | S. cerevisiae deletion strains, locus YBR229C, strain ROT2, stronger effect = lower value 0.978 | [1] 1.01 | S. cerevisiae deletion strains, locus YDR150W, strain NUM1, stronger effect = lower value 1.01 | S. cerevisiae deletion strains, locus YEL061C, strain CIN8, stronger effect = lower value 0.934 | S. cerevisiae deletion strains, locus YGR078C, strain PAC10, stronger effect = lower value 0.972 | S. cerevisiae deletion strains, locus YGR229C, strain SMI1, stronger effect = lower value 0.951 | S. cerevisiae deletion strains, locus YHR087W, strain rtc3, stronger effect = lower value 0.96 | S. cerevisiae deletion strains, locus YJR043C, strain POL32, stronger effect = lower value 0.977 | S. cerevisiae deletion strains, locus YJR075W, strain HOC1, stronger effect = lower value 0.98 | S. cerevisiae deletion strains, locus YLR058C, strain SHM2 (second series), stronger effect = lower value 0.959 | S. cerevisiae deletion strains, locus YML094W, strain GIM5, stronger effect = lower value 0.941 | S. cerevisiae deletion strains, locus YMR219W, strain ESC1, stronger effect = lower value 0.963 | S. cerevisiae deletion strains, locus YMR263W, strain SAP30, stronger effect = lower value 0.942 | S. cerevisiae deletion strains, locus YNL153C, strain GIM3, stronger effect = lower value 0.986 | S. cerevisiae deletion strains, locus YNL322C, strain KRE1, stronger effect = lower value 0.959 | S. cerevisiae deletion strains, locus YPL055C, strain LGE1, stronger effect = lower value 0.963 | S. cerevisiae strains, strain wild type, stronger effect = lower value 0.967

O=C1/C(=C/c2ccc(C(F)(F)F)cc2)COc2ccccc21
inactive: S. cerevisiae deletion strains, locus YAR019C, strain CDC15, stronger effect = lower value 0.937 | S. cerevisiae deletion strains, locus YBL105C, strain PKC1, stronger effect = lower value 0.924 | S. cerevisiae deletion strains, locus YBR135W, strain CKS1, stronger effect = lower value 0.92 | S. cerevisiae deletion strains, locus YBR136W, strain MEC1, stronger effect = lower value 0.924 | S. cerevisiae deletion strains, locus YBR160W, strain CDC28, stronger effect = lower value 0.926 | S. cerevisiae deletion strains, locus YDL017W, strain CDC7, stronger effect = lower value 0.926 | S. cerevisiae deletion strains, locus YDL028C, strain MPS1, stronger effect = lower value 0.925 | [1] 0.946 | S. cerevisiae deletion strains, locus YDL108W, strain KIN28, stronger effect = lower value 0.923 | S. cerevisiae deletion strains, locus YDL132W, strain cdc53, stronger effect = lower value 0.934 | S. cerevisiae deletion strains, locus YDL214C, strain PRR2, stronger effect = lower value 0.936 | S. cerevisiae deletion strains, locus YDR052C, strain DBF4, stronger effect = lower value 0.931 | S. cerevisiae deletion strains, locus YDR054C, strain cdc34, stronger effect = lower value 0.931 | S. cerevisiae deletion strains, locus YDR226W, strain ADK1, stronger effect = lower value 0.925 | S. cerevisiae deletion strains, locus YDR477W, strain SNF1, stronger effect = lower value 0.914 | S. cerevisiae deletion strains, locus YER123W, strain YCK3, stronger effect = lower value 0.886 | S. cerevisiae deletion strains, locus YER133W, strain GLC7, stronger effect = lower value 0.913 | S. cerevisiae deletion strains, locus YFL009W, strain cdc4, stronger effect = lower value 0.926 | S. cerevisiae deletion strains, locus YFL029C, strain CAK1, stronger effect = lower value 0.927 | S. cerevisiae deletion strains, locus YFR003C, strain YPI1, stronger effect = lower value 0.93 | S. cerevisiae deletion strains, locus YFR019W, strain FAB1, stronger effect = lower value 0.953 | S. cerevisiae deletion strains, locus YFR028C, strain CDC14, stronger effect = lower value 0.961 | S. cerevisiae deletion strains, locus YGR040W, strain KSS1, stronger effect = lower value 0.894 | S. cerevisiae deletion strains, locus YGR052W, strain FMP48, stronger effect = lower value 0.953 | S. cerevisiae deletion strains, locus YGR092W, strain DBF2, stronger effect = lower value 0.719 | S. cerevisiae deletion strains, locus YHR079C, strain IRE1, stronger effect = lower value 0.888 | S. cerevisiae deletion strains, locus YHR082C, strain KSP1, stronger effect = lower value 0.85 | S. cerevisiae deletion strains, locus YHR205W, strain SCH9, stronger effect = lower value 0.784 | S. cerevisiae deletion strains, locus YIL147C, strain SLN1, stronger effect = lower value 0.917 | S. cerevisiae deletion strains, locus YJL095W, strain BCK1, stronger effect = lower value 0.901 | S. cerevisiae deletion strains, locus YJL128C, strain PBS2, stronger effect = lower value 0.896 | S. cerevisiae deletion strains, locus YJL157C, strain FAR1, stronger effect = lower value 0.92 | S. cerevisiae deletion strains, locus YJR016C, strain ILV3, stronger effect = lower value 0.929 | S. cerevisiae deletion strains, locus YJR066W, strain TOR1 (second series), stronger effect = lower value 0.976 | S. cerevisiae deletion strains, locus YJR066W, strain TOR1, stronger effect = lower value 0.817 | S. cerevisiae deletion strains, locus YKL048C, strain ELM1, stronger effect = lower value 0.897 | S. cerevisiae deletion strains, locus YKL067W, strain YNK1, stronger effect = lower value 0.938 | S. cerevisiae deletion strains, locus YKL101W, strain HSL1, stronger effect = lower value 0.906 | S. cerevisiae deletion strains, locus YKL193C, strain SDS22, stronger effect = lower value 0.93 | S. cerevisiae deletion strains, locus YKL203C, strain TOR2, stronger effect = lower value 0.921 | S. cerevisiae deletion strains, locus YLR133W, strain CKI1, stronger effect = lower value 0.916 | S. cerevisiae deletion strains, locus YLR403W, strain SFP1, stronger effect = lower value 0.846 | S. cerevisiae deletion strains, locus YML070W, strain DAK1, stronger effect = lower value 0.922 | S. cerevisiae deletion strains, locus YMR001C, strain CDC5, stronger effect = lower value 0.918 | S. cerevisiae deletion strains, locus YMR205C, strain PFK2 (second series), stronger effect = lower value 0.889 | S. cerevisiae deletion strains, locus YMR277W, strain FCP1, stronger effect = lower value 0.933 | S. cerevisiae deletion strains, locus YNL006W, strain LST8, stronger effect = lower value 0.948 | S. cerevisiae deletion strains, locus YNL020C, strain ARK1, stronger effect = lower value 0.881 | S. cerevisiae deletion strains, locus YNL161W, strain CBK1, stronger effect = lower value 0.936 | S. cerevisiae deletion strains, locus YNL183C, strain NPR1, stronger effect = lower value 0.88 | S. cerevisiae deletion strains, locus YNL207W, strain RIO2, stronger effect = lower value 0.925 | S. cerevisiae deletion strains, locus YNL222W, strain SSU72, stronger effect = lower value 0.938 | S. cerevisiae deletion strains, locus YNL307C, strain MCK1 (second series), stronger effect = lower value 0.861 | S. cerevisiae deletion strains, locus YOL078W, strain AVO1, stronger effect = lower value 0.931 | S. cerevisiae deletion strains, locus YOL136C, strain PFK27, stronger effect = lower value 0.913 | S. cerevisiae deletion strains, locus YOR061W, strain CKA2, stronger effect = lower value 0.879 | S. cerevisiae deletion strains, locus YOR119C, strain RIO1, stronger effect = lower value 0.868 | S. cerevisiae deletion strains, locus YOR231W, strain MKK1, stronger effect = lower value 0.916 | S. cerevisiae deletion strains, locus YOR329C, strain SCD5, stronger effect = lower value 0.931 | S. cerevisiae deletion strains, locus YPL031C, strain PHO85, stronger effect = lower value 0.897 | S. cerevisiae deletion strains, locus YPL153C, strain RAD53, stronger effect = lower value 0.93 | S. cerevisiae deletion strains, locus YPL204W, strain HRR25, stronger effect = lower value 0.921 | S. cerevisiae deletion strains, locus YPL209C, strain IPL1, stronger effect = lower value 0.932 | S. cerevisiae deletion strains, locus YPR025C, strain CCL1, stronger effect = lower value 0.925 | S. cerevisiae deletion strains, locus YPR106W, strain ISR1, stronger effect = lower value 0.959 | S. cerevisiae deletion strains, locus YPR111W, strain DBF20, stronger effect = lower value 0.946 | S. cerevisiae deletion strains, strain NNK1, stronger effect = lower value 0.91 | S. cerevisiae deletion strains, strain TSCII, stronger effect = lower value 0.932
active: [2] 0.824 | S. cerevisiae deletion strains, locus YLR113W, strain HOG1, stronger effect = lower value 0.823 | S. cerevisiae deletion strains, locus YPL256C, strain CLN2, stronger effect = lower value 0.852
